# This is a sample that favours compounds with a hit; in the whole collection about 3.9% have one here.
# Platelet DG rel: modulates dense granule release in human platelets. human platelet-rich plasma, SFLLRN dense granule ATP release, luminescence. inhibition, %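 (compounds screened at 7.5 µM in platelet-rich plasma)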. hit rate 0.22% among 300,000. AID 1663;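 active means mean replicate score, as percent of positive control, at or above 50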
# WT yeast gro inh: growth inhibition of WT yeast, mitochondrial fusion screen; mitochondrial fusion phenotypic screen, WT strain; hit rate 2.1% among 190,000; inhibition, % at 10 µM; in the data active means inhibition above about 58%; tested in S. cerevisiae
# TPT1 inhibitor: inhibitors of Candida albicans tRNA 2'-phosphotransferase TPT1. recombinant caTPT1, FP RNA substrate dephosphorylation. inhibition, % at 5 µM. hit rate 0.81% among 300,000;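 active means inhibition above the mean of all tested compounds plus 3 SD, set per screening campaign, cut at about 24% in these data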
# Rtt109 HAT inh: inhibitors of Candida albicans Rtt109/Vps75 histone acetyltransferase; hit rate 0.16% among 330,000; inhibition, % at 34.9 µM; purified Rtt109/Vps75, ThioGlo CoA-SH fluorescence, 4 h;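 active means inhibition of at least 50% in every replicate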
# Target sequence (Q5AAJ8 whole entry, looked up): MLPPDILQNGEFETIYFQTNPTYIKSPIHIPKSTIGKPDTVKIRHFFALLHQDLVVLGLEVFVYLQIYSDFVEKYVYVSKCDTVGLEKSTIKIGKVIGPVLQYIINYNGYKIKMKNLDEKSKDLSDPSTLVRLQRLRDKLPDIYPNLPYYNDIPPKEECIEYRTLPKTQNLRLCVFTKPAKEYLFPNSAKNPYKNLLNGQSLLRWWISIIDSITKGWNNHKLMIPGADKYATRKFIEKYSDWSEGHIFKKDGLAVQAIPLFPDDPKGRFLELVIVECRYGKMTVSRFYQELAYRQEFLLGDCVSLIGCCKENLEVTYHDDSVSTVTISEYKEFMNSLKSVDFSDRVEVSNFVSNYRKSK
# PHOSPHO1 inh: blocks human PHOSPHO1 phosphatase activity. inhibition, % at 13.3 µM. hit rate 1.1% among 290,000. recombinant PHOSPHO1, absorbance phosphatase assay; in the data active means inhibition above about 60%
# Target sequence (Q8TCT1 whole entry, looked up): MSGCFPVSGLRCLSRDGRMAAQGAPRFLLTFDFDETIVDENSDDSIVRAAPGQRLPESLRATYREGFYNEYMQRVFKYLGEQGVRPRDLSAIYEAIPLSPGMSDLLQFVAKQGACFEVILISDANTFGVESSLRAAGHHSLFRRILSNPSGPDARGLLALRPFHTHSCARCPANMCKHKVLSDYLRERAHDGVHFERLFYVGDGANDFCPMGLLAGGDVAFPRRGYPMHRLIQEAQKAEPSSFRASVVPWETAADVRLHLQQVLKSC
# SKKanGAS inh: SKKanGAS growth inhibition. S. pyogenes SKKanGAS, kanamycin growth, BacTiter-Glo, 6 h. inhibition, % at 7.5 µM. hit rate 1.3% among 300,000. AID 1662;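 active means mean replicate score, as percent of positive control median, at least 50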;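 further: strain carries kanamycin resistance gene driven by streptokinase promoter and grows in 40 µg/ml kanamycin; loss of luminescence reflects streptokinase promoter inhibition or plain growth inhibition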
# Hits are given with their value; i = inactive; ? = inconclusive; nt = no result shown.
SMILES,Platelet DG rel,WT yeast gro inh,TPT1 inhibitor,Rtt109 HAT inh,PHOSPHO1 inh,SKKanGAS inh
Cc1ccc(-n2cc(CN3CCNC(=O)CC3)c(-c3cccc(C)c3)n2)cc1,i,i,i,i,i,i
O=C(c1cccc(Br)c1)c1conc1C(=O)c1ccco1,i,67.2,i,i,i,i
COc1ccc2c(c1)C(CC(=O)NN)CCC2 (centres undefined),nt,nt,nt,i,nt,nt
O=C(CCCC(=O)Nc1cccc(Br)c1)N/N=C/c1cc([N+](=O)[O-])ccc1O,i,nt,i,i,i,99
COc1ccc2[nH]cc(C(=O)CNc3nc(C)cs3)c2c1,i,i,i,i,89,i
Cc1ccc(OCCNC(=O)CNC(=O)c2ccc(Cl)c([N+](=O)[O-])c2)cc1,nt,nt,nt,i,nt,nt
O=c1/c(=C/c2ccccn2)sc2nc3ccccc3n12,i,i,i,i,i,i
COc1ccc2c(c1)/C(=N/OC(=O)c1cccs1)CCC2,i,70.8,i,nt,i,i
COc1ccc(Cn2c(O)c(C=Nc3ccccc3)c3ccccc3c2=O)cc1,i,i,i,i,i,i
CCn1c(C(c2ccccc2)c2ccccc2)n[nH]c1=S,i,i,i,i,100,i
COC(=O)c1cc(-c2cccc(OC)c2)c2c(=O)[nH]c(=O)n(C)c2n1,i,nt,i,i,i,62
COc1ccc2c(c1)c(C(=O)CN1CCC3(CC1)OCCO3)c(C)n2C,i,i,i,i,97,i
Oc1ccc(-c2cc(-c3ccc(O)cc3)nc(-c3ccccc3)n2)cc1,i,nt,i,i,i,103
CCOC(=O)c1c(NC(=O)C(C)N2CCN(C(=O)c3ccco3)CC2)sc2c1CCCC2 (centres undefined),i,70,i,i,i,i
Cc1ccc(S(=O)(=O)N2CCN(C(=O)c3cc(C4CC4)nc4c3cnn4C(C)C)CC2)cc1,nt,nt,nt,i,nt,nt
CC1=C/C(=N\NC(=S)NCCc2ccccc2)CC(C)(C)C1,i,70.2,i,i,i,51.6
c1sc2[n+](c1C13CC4CC(CC(C4)C1)C3)CCS2,i,i,i,i,i,i
COC(=O)c1cc(-c2ccc(Br)cc2)c2c(=O)n(C)c(=O)n(C)c2n1,i,nt,i,i,i,52
O=C(Cc1cn(-c2ccccc2)nc1-c1ccccc1)N1CCCCC1,i,nt,i,i,i,i
OCCN(CCO)c1ccc(C(c2ccccc2Cl)c2ccc(N(CCO)CCO)cc2Cl)c(Cl)c1,i,i,i,i,i,83
CCN(CC)CCNC(=O)C(Cl)=C1C(Cl)=C(Cl)C(Cl)=C1Cl,nt,nt,nt,i,nt,nt
COc1cccc(NC(=O)Nc2ccc3c(c2)CCC3)c1,i,nt,i,i,i,i
O=C(NC(NC(=S)Nc1c(Cl)cc(Cl)cc1Cl)C(Cl)(Cl)Cl)OCc1ccccc1 (centres undefined),i,i,i,i,i,86
Nc1nonc1-n1nnc(C(=O)N/N=C/c2ccco2)c1CSc1ccccc1,i,nt,i,i,i,i
Cc1nn(-c2ccccc2)c(C)c1/C=N/NC(=O)c1cc(C23CC4CC(CC(C4)C2)C3)[nH]n1,i,i,i,i,i,64.3
SMILES,Platelet DG rel,WT yeast gro inh,TPT1 inhibitor,Rtt109 HAT inh,PHOSPHO1 inh,SKKanGAS inh
Cc1ccccc1-c1nnc(SCc2ccc(F)cc2)o1,i,59.6,i,i,i,i
Cc1ccc(S(=O)(=O)N2CCCCC2)cc1NC(=O)CSc1nc(N)cc(=O)[nH]1,nt,nt,nt,i,nt,nt
C[N+]1(CCCCCCC(=O)/C=N/O)CCCCCC1,i,i,i,i,82,i
CCc1nnc2n1N=C(c1ccc(-c3cc(Cl)ccc3Cl)o1)CS2,i,i,i,i,89.5,i
N/C(Cc1ccc(Cl)cc1Cl)=N\OC(=O)c1ccccc1F,i,97,i,i,i,i
COc1ccc(OC)c(NC(=O)CCn2ccnc2)c1,i,nt,i,i,i,i
Cc1cccc(NC(=O)NNC(=O)c2cc(-c3ccccc3Cl)nc3ccccc23)c1,i,i,i,i,i,i
CCCn1c(=O)c(C(=O)NNS(=O)(=O)c2ccc(Cl)cc2)c(O)c2ccccc21,i,i,i,i,i,96
CC(=O)Nc1c(Cl)cc2c(c1Cl)Cc1cc(C#N)ccc1-2,nt,nt,nt,i,nt,nt
CCCc1nc(SCC(=O)N2CCCc3ccccc32)c2c(=O)n(C)c(=O)n(C)c2n1,i,73,i,i,i,i
O=C(COC(=O)c1ccc2ccccc2n1)Nc1ccccc1F,nt,nt,nt,i,nt,nt
CCOC(=O)CSC1=C(C#N)C(=O)NC2(CCCCC2)S1,i,i,i,i,97.9,i
COc1cccc(NC(=O)Nc2c(C)n(C)n(-c3ccccc3)c2=O)c1,i,i,i,i,i,i
COc1cccc(-n2c(CCn3nc(C)c([N+](=O)[O-])c3C)n[nH]c2=S)c1,i,i,i,i,i,i
COc1ccc(-c2nnc(SCc3ccccc3F)o2)cc1OC,i,i,i,i,i,i
COc1ccccc1N1CCN(C(=O)C(=O)c2c[nH]c3ccccc23)CC1,i,nt,i,i,i,i
Cc1cc(C(=O)CSc2nnc(N)s2)c(C)n1Cc1ccco1,i,i,i,i,i,i
CC(C)CCC(CCNCc1ccccn1)c1ccc(Cl)cc1 (centres undefined),i,nt,i,i,i,51
O=C(/C=C/c1cccc(Cl)c1)c1ccc([N+](=O)[O-])o1,i,nt,i,i,nt,62.6
Cc1ccc(C)c(S(=O)(=O)N2CCN(C(=O)Cn3cnc4c3c(=O)n(C)c(=O)n4C)CC2)c1,i,nt,i,i,i,i
O=C(NNC(=O)c1cc(-c2ccc(Cl)c(Cl)c2)nc2ccccc12)Nc1ccccc1,i,i,i,i,i,75.9
Cc1nc(NS(=O)(=O)c2ccc(Cl)s2)c2c3c(sc2n1)CCCC3,i,nt,i,i,i,63
O=C(NCC1CCCO1)C1CCCN1C(=O)Nc1ccc(Cl)cc1 (centres undefined),i,i,i,i,60,i
CCCCc1ccc(NC(=S)NCCc2ccc(F)cc2)cc1,i,68.4,i,i,i,?
CN(C)c1nc(N(C)C)c2cnn(C)c2n1,nt,nt,nt,i,nt,nt
SMILES,Platelet DG rel,WT yeast gro inh,TPT1 inhibitor,Rtt109 HAT inh,PHOSPHO1 inh,SKKanGAS inh
COc1cc(NC(=O)CSc2ncnc3sc4c(c23)CCCC4)c(C(=O)O)cc1OC,i,nt,i,i,i,55
CCS(=O)(=O)c1ccc2oc(SCC(=O)c3c(N)n(C4CC4)c(=O)[nH]c3=O)nc2c1,nt,nt,nt,i,nt,nt
C=CCc1cccc(/C=N/NC(=O)C(=O)Nc2ccc(C)cc2)c1O,i,i,i,i,i,70
CC(=O)Nc1ccc(Nc2nc(-c3sc(C)nc3C)cs2)cc1,i,nt,i,i,i,i
Cc1ccc(NC2=C(Cl)C(=O)OC2NC(=O)c2ccccc2)cc1 (centres undefined),i,i,i,i,i,i
CC(=O)CCc1oc2ccc([N+](=O)[O-])cc2c1-c1ccc(C)o1,i,i,i,i,i,i
Cc1nc(NC(C)c2ccccc2)sc1C(=O)Nc1ccccc1 (centres undefined),i,i,i,i,60.9,i
COc1cccc(CC(NC(C)=O)C(=O)NC2CCN(S(=O)(=O)c3ccc(NC(C)=O)cc3)CC2)c1OC (centres undefined),i,nt,i,i,i,i
CCN(c1ccc(OC)cc1)S(=O)(=O)c1nnc(NC(=O)c2ccc(C)cc2)s1,i,nt,i,i,i,i
c1ccc(C(c2c[nH]c3ccccc23)c2c[nH]c3ccccc23)nc1,i,i,i,i,i,76
CCCn1c(=O)c(C(=O)NCc2ccccc2)c(O)c2ccccc21,i,nt,i,i,i,i
C=CCN(CC=C)c1nc2ccccc2nc1C(C#N)C(=O)OCCOC (centres undefined),i,59.4,i,i,i,i

# Bioassay records from PubChem.
